21 compounds from PubChem BioAssay (EPA / NIEHS) can be followed below.

Records with an inconclusive call do not appear. Some structures have more than one record in an assay (separate samples or runs), and their calls can disagree. Calls of active or inactive are those of the source. How the source made its calls: active means hit-call score of the fitted dose curve at least 0.9, where 1 is the maximum; inconclusive means response in the unintended direction; inactive means score below 0.9.

The assay is described as follows: Tanguay_ZF_120hpf_YSE_legacy: (Legacy) Oregon State University Tanguay Lab 120 Hour Post-fertilization zebrafish Assay for Yolk Sac Edema (AID 2283634).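 On AC50: actives raise the incidence of yolk sac edema above the DMSO baseline.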 In short, it runs like this: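 Readout: presence or absence of yolk sac edema at 120 hpf, fitted upward against DMSO controls. Exposure ran statically from 6 hpf in dechorionated embryos kept at 28C.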
Regarding `CCOP(=S)(OCC)Oc1nc(Cl)c(Cl)cc1Cl`, the result was inactive.

Regarding `CCC(C)(C)c1ccc(O)c(C(C)(C)CC)c1`, the outcome was inactive. `O=c1[nH]c(=O)[nH]c(=O)[nH]1`: the compound was called inactive.

Turning to `Oc1cccc2cccnc12`, the compound was called inactive. `O=C(O)C(Cl)(Cl)Cl`: the call was inactive. For the compound `CC12CC1(C)C(=O)N(c1cc(Cl)cc(Cl)c1)C2=O` (configuration not stated), the compound was called inactive. Turning to `O=C(O)C(F)(F)C(F)(F)C(F)(F)C(F)(F)C(F)(F)C(F)(F)C(F)(F)C(F)(F)C(F)(F)C(F)(F)F`, the outcome was inactive. For the compound `CCCCCCCCc1ccc(O)cc1`, the outcome was inactive. Still for that read-out and setting: under `O=C(Nc1ccc2[nH]ccc2c1)c1cc2cc(F)ccc2n1Cc1cccc(F)c1` stands “inactive”. As usually defined, the AC50 is the concentration at which the activity in the assay is half-maximal. With `COc1cc(-c2ccc(N)c(OC)c2)ccc1N`, the AC50 is 32.8 µM (active) and the outcome was inactive. With `C=C(C)C(=O)[O][Sn]([CH2]CCC)([CH2]CCC)[CH2]CCC`, the call was inactive.

For the compound `C[C@@H]1C[C@@H]([C@H](O)CC2CC(=O)NC(=O)C2)C(=O)[C@@H](C)C1`, the outcome was inactive. `CC(C)(c1ccccc1)c1ccc(O)c(C(C)(C)c2ccccc2)c1`: the call was inactive.

Take `CCOP(=S)(OCC)SCSP(=S)(OCC)OCC`: the compound was called inactive. Regarding `CC(=O)[O][Hg][c]1ccccc1`, the compound was classed as inactive. For the compound `CN(C)N=O`, the result was inactive.

On to `CC(C)(C)CC(C)(C)c1ccc(O)cc1`, for which the call was inactive.

Consider `C=CC(=O)OCCCCCC(C)C`, for which the result was inactive. In the case of `O=C1C2(Cl)C3(Cl)C4(Cl)C(Cl)(Cl)C5(Cl)C3(Cl)C1(Cl)C5(Cl)C24Cl` (configuration not stated), the AC50 is 72.1 µM (active). With `C[C@]12CCC(=O)C[C@@H]1CC[C@@H]1[C@@H]2CC[C@]2(C)[C@@H](O)CC[C@@H]12`, the outcome was inactive. For `CC(C)(C)c1cc(O)ccc1O`, the result was inactive.
